Source: PubChem BioAssay AID624288 (National Center for Advancing Translational Sciences (NCATS), 2012)
The campaign covered roughly 340,000 compounds. About 1,400 (0.41%) were called active. A call without a number means that no potency is given here. Another 4% or so got no clear call; they are omitted. Calls follow the shape of the full dose curve; cell line not stated here. For the sample, actives were picked, then their nearest neighbours and some compounds at random.

Experiment: qHTS for Antagonists of gsp, the Etiologic Mutation Responsible for Fibrous Dysplasia/McCune-Albright Syndrome: qHTS; also: nearly all actives have a fitted effect of over 65% in size
Settings: gsp-mutant cells, cAMP HTRF, 30 min; series mostly up to 76.9 µM
In short: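 Cells in G418 medium, seeded 16-24 h, 37C; buffer exchange to DPBS + 1 mM CaCl2, 0.5 mM MgCl2, 0.05% BSA; cpds in DMSO + […] (300 uM stock), 30 min 37C; HTRF cAMP detection.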
Potency is read from the fitted curve at half-maximal effect.

SMILES	Potency
COc1ccc(/C=C/C(=O)c2ccc(NS(=O)(=O)c3ccc(C)cc3)cc2)cc1O	inactive
Cc1cc(NC(=O)COc2ccccc2C#N)no1	31.6 µM (active)
CCOC(=O)C1CCCN(C(=O)CN(c2ccc(OC)cc2)S(=O)(=O)c2c(C)noc2C)C1 (stereo unspecified)	inactive
CC(=O)OCC(COC(C)=O)OC(C)=O	35.5 µM (active)
CC(=O)c1c(C)[nH]c(C(=O)COC(=O)c2cccc(S(=O)(=O)N(C)c3ccccc3)c2)c1C	31.6 µM (active)
COc1ccc(OC)c2sc(NC(=O)C3COc4ccccc4O3)nc12 (stereo unspecified)	inactive
Cc1sc2ncnc(N3CCC(C(=O)Nc4ccc(F)cc4Cl)CC3)c2c1C	39.8 µM (active)
O=C1NC(=O)C(CCc2ccccc2)(c2ccccc2)N1 (stereo unspecified)	inactive
O=C1COc2c1ccc(O)c2O	inactive
O=C(Cc1ccc([N+](=O)[O-])cc1)NCCc1ccc2c(c1)OCO2	inactive
O=C(c1cccc(F)c1)N1CCN(c2ccc([N+](=O)[O-])c3cccnc23)CC1	39.8 µM (active)
Nc1cc(=O)n(Cc2ccccc2)c(=O)n1Cc1ccccc1	inactive
CCN1CCN(C(=O)c2ccc(CN(c3ccc(C)c(C)c3)S(C)(=O)=O)cc2)CC1	inactive
O=C1CC(c2ccccc2)=NN1c1ccc([N+](=O)[O-])cc1	35.5 µM (active)
O=C1NCC(Nc2ccccc2)C(=O)N1 (stereo unspecified)	inactive
Cc1nn(-c2ccc([N+](=O)[O-])cc2)c(N)c1-c1ccccc1	inactive
COc1ccc(CNC(=O)CN2C(=O)c3ccccc3S2(=O)=O)cc1	inactive
COc1ccc(/C=C2\SC(=O)N(CCC(=O)NCCCn3ccnc3)C2=O)cc1	inactive
CCCc1ccc(-c2c(C)sc(NC(=O)c3ccnn3C)c2C#N)cc1	20 µM (active)
CC(C)(C)OC(=O)N1CCC(C(=O)Nc2cccc(C(=O)NCCc3ccccc3)c2)CC1	inactive
O=c1c2ccccc2c(-c2ccccc2)nn1-c1ccccn1	inactive
N#Cc1c(-c2ccccc2)nc(SCc2ccc([N+](=O)[O-])cc2)[nH]c1=O	inactive

SMILES	Potency
O=C(CCCN1C(=O)/C(=C/c2ccccc2)SC1=S)Nc1ccc(O)cc1	inactive
Cc1nc2c(C(=O)NCc3ccc4c(c3)OCO4)c[nH]n2c(=O)c1Cc1ccccc1F	28.2 µM (active)
COc1ccc(N)c(C)c1	inactive
Cc1ccc(CSc2nc(-c3ccccc3)c(C#N)c(=O)[nH]2)cc1	inactive
COc1ccc2nc(N3C(=O)C(O)=C(C(=O)c4ccco4)C3c3ccco3)sc2c1 (stereo unspecified)	inactive
CC(=O)N1CCCc2cc(S(=O)(=O)N3CCCC(C(=O)NCc4ccc(Cl)cc4)C3)ccc21 (stereo unspecified)	inactive
Cc1cc(NC(=O)COn2nnc3ccccc32)no1	inactive
Cc1cc(NC(=O)c2cc3ccccc3o2)no1	inactive
Cc1ccnc(NS(=O)(=O)c2ccc(NC(=O)c3oc4ccccc4c3C)cc2)n1	inactive
CCOc1cc(C(=O)N(Cc2ccccc2)c2ccc(C)cc2)ccc1OCC(=O)N1CCOCC1	inactive
Cc1nn(-c2ccccc2)c(C)c1NC(=O)CCl	inactive
COc1ccc(Cn2cc(CN3CCS(=O)(=O)N(Cc4ccc(-c5cccc(Cl)c5)cc4)C(C)C3=O)nn2)cc1 (stereo unspecified)	inactive
COC(=O)CC(CC(=O)OC)n1cccc1	inactive
O=c1c(-c2ccc3c(c2)OCCO3)c(C(F)(F)F)oc2cc(O)cc(O)c12	39.8 µM (active)
COc1ccc2sc(-c3ccc(N(C)C)cc3)c(-c3ccc4cc[nH]c4c3)c2c1	inactive
Cc1ccccc1OCC(=O)Nc1ccc2c(c1)ncn2C	inactive
O=C(CN1CCCCCC1)Nc1ccc(Br)cc1[N+](=O)[O-]	inactive
CC(C)OCCCNc1ncnc2c1[nH]c1ccc(F)cc12	39.8 µM (active)
COc1cc(Cl)c(S(=O)(=O)n2cnc(C)c2)cc1Cl	inactive
Cc1nn(-c2ccccc2)c(C)c1NC(=O)COC(=O)c1cc(Cl)ccc1O	inactive
COc1cc(/C=C/CNC[C@H]2O[C@@H](n3cnc(C(N)=O)n3)[C@H](O)[C@@H]2O)ccc1O	inactive
COc1cc(/C=C/c2ccc(/C=C/c3cc(OC)c(OC)c(OC)c3)cc2)cc(OC)c1OC	inactive

SMILES	Potency
N=C1C(c2nc3ccccc3s2)=C(O)CN1NC(=O)c1ccc([N+](=O)[O-])cc1	inactive
O=C(NC(Nc1nc2ccc([N+](=O)[O-])cc2s1)(C(F)(F)F)C(F)(F)F)c1ccccc1	3.98 µM (active)
O=[N+]([O-])c1cc(Cl)cc(/C=N/NC(=S)Nc2cc(S(=O)(=O)N3CCOCC3)ccc2Cl)c1O	50.1 µM (active)
COCC(=O)N(C)[C@H]1C[C@H]2c3cc(Oc4ccccc4C)ccc3CCN2C(=O)[C@H]1[C@H](C)O	inactive
O=C(CCN1C(=O)/C(=C/c2cccs2)SC1=S)NNC(=O)c1cccc(O)c1	31.6 µM (active)
COc1cccc(CNS(=O)(=O)c2ccc3c(c2)CC(C)N3C(=O)C2CCC2)c1 (stereo unspecified)	inactive
O=C(NN=Cc1ccccc1O)NN=Cc1ccccc1O	inactive
O=C(NNC1CC(=O)N(c2cccc(Cl)c2)C1=O)c1cccnc1 (stereo unspecified)	inactive
CSc1ncnc2c1ncn2CC(=O)C1CCC2C3CCC4=CC(=O)CCC4(C)C3CCC12C (stereo unspecified)	31.6 µM (active)
Cc1c[n+]([O-])ccc1[N+](=O)[O-]	inactive
CC(=O)Nc1ccc(C(=O)Nc2cc(S(=O)(=O)N3CCOCC3)ccc2N2CCOCC2)cc1	inactive
NC(=O)C1(Nc2ccccc2Cl)CCCC1	inactive
CNc1nc(=O)n(C2CCCO2)cc1C (stereo unspecified)	inactive
Cc1nn2cc(-c3ccc(Cl)cc3)cnc2c1Br	8.91 µM (active)
Cc1cc2ccccn2c1C(=O)c1cccc(F)c1	inactive
CCc1ccccc1NC(=O)c1ccc2snnc2c1	inactive
O=C1NC(c2ccccc2)Cc2ccncc21 (stereo unspecified)	inactive
COc1ccc(-n2cnnc2SCC(=O)Nc2cccc(S(N)(=O)=O)c2)cc1	inactive
O=C(NNC(=O)c1ccc2ccccc2c1)c1ccc(Cl)cc1	inactive
CC1(C)N=C(N)NC(Nc2ccc(Cl)cc2)=N1	inactive
O=C(NC1=CC(=O)c2ccccc2C1=O)c1ccccc1	inactive
CCc1nc(C)cn1S(=O)(=O)c1cc([N+](=O)[O-])ccc1Cl	inactive

SMILES	Potency
Cc1sc2ncnc(N3CCC(C(=O)Nc4nc5ccc(Cl)cc5s4)CC3)c2c1C	inactive
Cc1ccccc1OCC(=O)Nc1ccc(S(=O)(=O)N2CCOCC2)cc1	inactive
COC(=O)Cn1nc(-c2ccccc2)c2cc(Cl)ccc21	31.6 µM (active)
CS(=O)(=O)c1ccc2nc(NC(=O)C3C4C=CC(C4)C3C(=O)O)sc2c1 (stereo unspecified)	inactive
Cc1cc(N2C(=O)C(=O)/C(=C(/O)c3ccccc3)C2c2cccc(Br)c2)no1 (stereo unspecified)	inactive
NC(CSC1(c2ccccc2)c2ccccc2-c2ccccc21)C(=O)O (stereo unspecified)	inactive
COc1ccc(/C=C2/CCCc3ccccc3C2=O)cc1	inactive
CC(=O)OCC1(O)CC23CCC4c5ccoc5CCC4(C)C2CCC1C3 (stereo unspecified)	inactive
Cc1cc(C)c2oc(C(=O)Nc3ccc(S(=O)(=O)Nc4nccc(C)n4)cc3)cc(=O)c2c1	inactive
O=S(=O)(Nc1ccc2ccccc2c1)N1CCCCC1	inactive
COc1cc(/C=N/NC(=O)c2ccc(N3CCCC3=O)cc2)ccc1O	inactive
O=C(Nc1cccc(S(=O)(=O)Nc2ccc(Cl)cc2)c1)c1ccc2c(c1)OCCO2	35.5 µM (active)
N#CC1=C(N)Oc2cc(N)ccc2C1c1ccccc1 (stereo unspecified)	inactive
O=C(Nc1ncc([N+](=O)[O-])s1)C1COc2ccccc2O1 (stereo unspecified)	39.8 µM (active)
O=[N+]([O-])c1ccc(N=NNc2ccc([N+](=O)[O-])cc2)cc1	inactive
C[C@H](O)[C@@H]1C(=O)N2CCc3ccc(N4CCOCC4)cc3[C@@H]2C[C@@H]1N(C)C(=O)C(C)(C)C	inactive
CCOC(=O)N1CCN(C(=O)c2ccc(CN(c3ccc(C)c(C)c3)S(C)(=O)=O)cc2)CC1	22.4 µM (active)
CC(=O)OC1CCC2(C)C(=CCC3C4CC(=O)N(O)C(=O)C4(C)CCC32)C1 (stereo unspecified)	inactive
CC(=O)N1CCCc2cc(S(=O)(=O)CCC(=O)N3CCN(c4ccccc4)CC3)ccc21	inactive
COCCSc1nnc(NC(=O)CCS(=O)(=O)Cc2ccccc2)s1	inactive
Cc1ccc(NC(=O)C(C)OC(=O)C2CC3CCCC(C2)C3=O)cc1S(=O)(=O)N1CCOCC1 (stereo unspecified)	inactive
Cc1ccc(C)c(OCCC(=O)Nc2cccc(S(=O)(=O)N3CCCC3)c2)c1	inactive

SMILES	Potency
COc1cc(C(=O)CCc2ccc3c(c2)OCO3)cc(OC)c1OC	inactive
CCN1CCN(Cc2c(O)ccc3c(=O)c(-c4ccc(OC)c(OC)c4)c(C(F)(F)F)oc23)CC1	inactive
O=C(Nc1nnc(S(=O)(=O)N2CCOCC2)s1)c1cccc(Br)c1	44.7 µM (active)
O=C(NCc1cccc(C(F)(F)F)c1)c1cccc(S(=O)(=O)N2CCN(Cc3ccccc3)CC2)c1	inactive
Cc1cn(C2CC(O)C(CO)O2)c(=O)n(CCCc2ccccc2)c1=O (stereo unspecified)	inactive
O=C(Nc1ccccc1)c1ccc2c(c1)OCCCO2	inactive
Cc1cccc(NC(=S)N2CCC(C(=O)c3ccc(F)cc3)CC2)c1	inactive
Nc1nonc1-n1nnc(C(=O)N/N=C/C2CCCCC2)c1-c1ccccc1	inactive
CCN(CC)C(=O)c1sc(NC(=O)c2ccco2)c(C#N)c1C	inactive
Oc1cccc(C2c3[nH]c4ccccc4c3CCN2Cc2cnn(-c3ccccc3)c2)c1 (stereo unspecified)	inactive
O=C(CCC(=O)N1CCN(S(=O)(=O)c2ccc(Cl)cc2)CC1)NCc1cccc(C(F)(F)F)c1	35.5 µM (active)
COc1ccc(C(=O)OCC(=O)c2ccc(C)c(S(=O)(=O)N3CCOCC3)c2)cc1OC	28.2 µM (active)
O=C(O)c1ccc(Cn2cnc3c(=S)nc[nH]c32)cc1	inactive
O=C1/C(=C\c2ccc(O)cc2)CCC1CNc1ccc(Cl)cc1 (stereo unspecified)	inactive
O=C(OC12CC3CC(CC(C3)C1)C2)c1ccc(NCc2cc(O)ccc2O)cc1	inactive
COC(C[C@H](O)CC(=O)[C@@H](C)OCc1ccccc1)OC	inactive
OCC1(CO)CC2(C1)CC(CO)(CO)C2	inactive
COc1cccc(C=CC(=O)C=CC=Cc2ccccc2)c1	inactive
